Experimental data as given in PubChem BioAssay AID463173 (ICCB-Longwood Screening Facility, Harvard Medical School, 2010).
In all, about 52,000 compounds went through this assay and about 4,300 (8.3%) were called active. The entries come from a sample that favours actives as a whole. Unmarked numbers belong to inactive results. No stated cut-off is given here; in the data, active means survival mostly below about 52% (no sharp cut-off); inactive means mostly above about 56%.

These compounds were tested on DeltatarO mutant (assay: S. aureus survival, RN4220 and DeltatarO strains – OD600, teichoic acid synthesis inhibitors, primary screen (AID 463173)). Settings: S. aureus RN4220 wild type/DeltatarO growth, OD600, 18 h, active compounds read low, screened at 18.75 µg/mL (by protocol).
`Cc1cccc(NC(=O)CSc2nc3c(oc4ccccc43)c(=O)n2C(C)C)c1` gave a survival of 63%. For `Cc1ccc(NC(=O)CSc2nc3ccc(Br)cc3[nH]2)c(C)c1`, the survival was 42% (active). In the case of `Cc1ccc2nc(Nc3ccc(C)c(F)c3)c3nncn3c2c1`, the survival was 38% (active). Work on `Cc1cccc(-c2cc(NC(=O)COc3ccccc3F)n(-c3ccccc3)n2)c1` yielded a survival of 86%. For `O=C(NCC(c1cccnc1)N1CCc2ccccc21)c1ccc(F)c(F)c1` (centres undefined), the survival was 52%. In the case of `CCOC(=O)c1cnc2c(ccc3ccccc32)c1Nc1ccc(OC)cc1OC`, the survival was 8% (active). For `COc1ccccc1N1CCN(S(=O)(=O)c2ccc(F)c(C(=O)Nc3ccc(C)c(F)c3)c2)CC1`, the survival was 93%. `Cc1oc2ncn(CC(C)C)c(=O)c2c1C(=O)Nc1cc(F)ccc1F` gave a survival of 65%. For `O=C(CSc1n[nH]c(-c2ccccc2Cl)n1)NCc1ccc(F)cc1`, the survival was -4% (active). `CCCSc1nnc2n(-c3cccc(C)c3)c(=O)c3c4c(sc3n12)CCCC4` was tested, and the survival was 5% (active). Compound `Cc1cccc(N2CCN(C(=O)CN3C(=O)COc4ccc(S(=O)(=O)N5CCC(C)CC5)cc43)CC2C)c1` (centres undefined) has a survival of 67%. `O=C(CSc1ncc(-c2ccccc2)[nH]1)Nc1cccc(C(F)(F)F)c1` was tested, and the survival was 12% (active). `Cc1ccc(Cl)cc1NC(=O)C(C)n1nnc2sc(-c3ccccc3)cc2c1=O` (centres undefined) showed a survival of 59%. In the case of `Cc1ccc(Cc2nc3ccccc3nc2SCC(=O)NCCc2ccccc2)cc1`, the survival was 67%. `CCCOc1ccc(NC(=O)CC2C(=O)N(c3ccc(C)cc3)C(=O)N2Cc2cccc(OC)c2)cc1` (centres undefined) was tested, and the survival was 46% (active). `CCOc1ccc(Nc2nc3ccccc3n3c(CC)nnc23)cc1` was tested, and the survival was 36% (active). `Cc1nc(SCC(=O)OCN2C(=O)c3ccccc3C2=O)n[nH]1` gave a survival of 80%. For `CC(C)(C)C(=O)OCc1cc(=O)n2nc(C3CCCCC3)sc2n1`, the survival was 80%. In the case of `Cc1ccc(Cl)cc1Nc1nn2c(=O)c3ccc(C(=O)N4CCCC(C)C4)cc3nc2s1` (centres undefined), the survival was 73%. Work on `CCCCNC(=O)c1ccc2c(=O)n(Cc3ccc(OC)cc3)c(=O)[nH]c2c1` yielded a survival of 68%. Work on `CCOC(=O)c1cccc(NC(=O)c2ccc3c(c2)nnn3CC)c1` yielded a survival of 66%. In the case of `CCOC(=O)CSc1nc(-c2ccccc2)cc(C(F)(F)F)c1C#N`, the survival was 70%. In the case of `Cc1nc(N2CCCC2)c2c(C(=O)Nc3cccc(Cl)c3)c(C)oc2n1`, the survival was 20% (active). For `Cc1oc(-c2ccc(Cl)cc2)nc1CS(=O)CC(=O)N1CCN(c2cccc(C(F)(F)F)c2)CC1` (centres undefined), the survival was 99%. `Nc1nonc1-c1nc2ccccc2n1CC(=O)Nc1cccc(C(F)(F)F)c1` showed a survival of 95%. With `CC(C)c1ccc(OCC(=O)NC(Cc2c[nH]c3ccccc23)C(=O)O)cc1` (centres undefined) the survival was 42% (active). For `COc1ccccc1N1CCN(C(=O)c2ccc3c(c2)N(Cc2cc(C)ccc2C)C(=O)c2ccccc2S3(=O)=O)CC1`, the survival was 74%. With `COc1ccc(-c2cc3ccc(O)c(CN4CCC(C)CC4)c3oc2=O)cc1OC` the survival was 52% (active). Work on `CCOC(=O)c1sc2cccc(F)c2c1S(=O)(=O)N1CCN(c2cccc(Cl)c2)CC1` yielded a survival of 102%. `CCOC(=O)c1c(NC(=O)CSc2cn(CCNC(=O)c3ccc(OCC)cc3)c3ccccc23)sc2c1CCC2` showed a survival of 91%. In the case of `CC(C)(Oc1ccc(Br)cc1)C(=O)Nc1cc(-c2nc3ccccc3[nH]2)ccc1Cl`, the survival was 76%. With `O=C(CCCn1c(=O)c2ccccc2n(Cc2cccc(F)c2)c1=O)NCc1ccccc1Cl` the survival was 74%. With `CC(C)(C)c1ccc(OCc2nc3ccccc3n2CCOc2ccccc2)cc1` the survival was 10% (active). `COc1ccc(S(=O)(=O)c2cn(C)c3cc(N4CCCCCC4)c(F)cc3c2=O)cc1` gave a survival of 86%. Work on `COc1ccc(N2C(=O)CSC23C(=O)N(CC(=O)NCCc2ccccc2)c2ccccc23)cc1` (centres undefined) yielded a survival of 94%. With `O=C(c1ccc2c(c1)N(Cc1c(F)cccc1Cl)C(=O)c1ccccc1S2)N1CCCC1` the survival was 74%. `COc1cccc(NC(=O)Cn2cnc3c(nc4n3CCCCC4)c2=O)c1` showed a survival of 76%. Work on `COc1ccc(OC)c(NC(=O)CSc2cn(CC(=O)N3CCOCC3)c3ccccc23)c1` yielded a survival of 91%. `CN(C)c1ccc(-c2nc(-c3ccncc3)no2)cc1[N+](=O)[O-]` was tested, and the survival was 81%. For `Cc1cccc(C)c1NC(=O)CSc1ncc2c(n1)-c1ccc(Cl)cc1N(Cc1ccccc1)S2(=O)=O`, the survival was 0% (active). For `COc1ccc(C2C=C(c3cccc(OC)c3)Nc3c(C(=O)Nc4ccccc4)cnn32)cc1` (centres undefined), the survival was 52%. Compound `O=S(=O)(c1ccccc1)n1nc(-c2ccco2)nc1NCc1ccccc1` has a survival of 71%. With `COc1ccc(-c2noc(CC(=O)N(C)c3cc(Cl)c(OC)cc3OC)n2)cc1` the survival was 82%. `CCCS(=O)(=O)N1CCC(N2CCN(Cc3ccc(F)cc3)C(=O)C2=O)CC1` gave a survival of 83%. In the case of `COC(=O)c1scc(-c2ccc(C)cc2)c1S(=O)(=O)Nc1cc(C)ccc1OC`, the survival was 75%. `CCOC(=O)c1noc2ncnc(Nc3cccc(C(F)(F)F)c3)c12` gave a survival of 92%. `COc1cc(C(=O)NCCSc2c(-c3ccccc3)[nH]c3ccccc23)cc(OC)c1OC` was tested, and the survival was 68%. `CC1CCCCN1C(=O)CSc1nnc(-c2ccccc2Cl)o1` (centres undefined) was tested, and the survival was 74%. `CCOc1ccc(N(C(C)C(=O)NCCSc2ccc(C)cc2)S(C)(=O)=O)cc1` (centres undefined) was tested, and the survival was 45%. In the case of `CCCCOc1ccc(CNC(=O)C2COc3ccc(OC)cc3C2)cc1` (centres undefined), the survival was 94%. `Cc1ccc(NC(=O)CSc2nc3nc(C)c(Cc4ccccc4)c(C)n3n2)cc1` gave a survival of 60%. In the case of `Cc1cc(C)c(NC(=O)CN2C(=O)C3(SCC(=O)N3c3ccc(F)cc3)c3ccccc32)c(C)c1` (centres undefined), the survival was 74%. For `O=S(=O)(Nc1ccc2oc3c(c2c1)CCCC3)c1cc(Cl)ccc1Cl`, the survival was 33% (active). `COc1ccc(OC)c(NS(=O)(=O)c2ccc(Br)s2)c1` was tested, and the survival was 37% (active). Compound `CCc1cccc(C)c1NC(=O)c1cc(C)nc2c1c(C)nn2-c1cccc(Cl)c1C` has a survival of 88%. Compound `CC(C)(C)c1ccc(OCC(=O)NC(Cc2c[nH]c3ccccc23)C(=O)O)cc1` (centres undefined) has a survival of 56%. Work on `Cc1ccc(Cn2ccn(Cc3ccc(C)cc3)c(=O)c2=O)cc1` yielded a survival of 97%. With `CN(C)c1ccc(C(CNS(=O)(=O)c2ccc(Cl)cc2)N2CCOCC2)cc1` (centres undefined) the survival was 37% (active). With `COc1cc(CNCCSc2nnnn2C)cc(Cl)c1OCc1ccccc1` the survival was 44% (active). `CCc1cccc(C)c1NC(=O)c1ccc2c(c1)CCN2S(=O)(=O)c1ccc(Cl)cc1` gave a survival of 67%. Compound `CCn1ccc2c(OCC(=O)Nc3ccc(C(C)=O)cc3)cccc2c1=O` has a survival of 66%. For `COc1cc(OC)c(NC(=O)C(C)n2nc(-c3ccc(C)c(C)c3)ccc2=O)cc1Cl` (centres undefined), the survival was 64%. `Cc1cccc(CNC(=O)c2cnc3sc(N4CCCCCC4)nn3c2=O)c1` was tested, and the survival was 99%. `Cc1nc2ccc(S(=O)(=O)NCC(=O)Nc3ccc(F)cc3F)cc2s1` showed a survival of 120%. `CC(=O)Nc1ccc(S(=O)(=O)N2CCC(C)CC2)cc1` gave a survival of 96%. Compound `Cc1ccc(C(=O)N2CCC(c3c[nH]c4ccccc34)(c3c[nH]c4ccccc34)CC2)cc1` has a survival of 87%. For `COc1ccc(OCC2c3cc(OC)c(OC)cc3CCN2C(=O)c2ccc(F)cc2)cc1` (centres undefined), the survival was 94%. In the case of `COc1cccc(C(=O)NC(=O)Nc2ccc(-n3nc(C(F)(F)F)cc3C(F)(F)F)cc2)c1`, the survival was 81%. Compound `COc1ccccc1N1CCN(C(=O)c2ccc(Nc3nc4ccccc4n4nnnc34)cc2)CC1` has a survival of 59%. `O=C(Cn1c(=O)oc2cc(S(=O)(=O)N3CCCCCC3)ccc21)Nc1ccc(F)cc1F` was tested, and the survival was 84%. For `CCN(CCCNC(=O)CSc1cc(=O)n(CC)c2ccccc12)c1ccccc1`, the survival was 53%. `CCOC(=O)c1c(C)n(-c2ccccc2)c2ccc(OC(=O)c3ccccc3NC(=O)C(C)(C)C)cc12` was tested, and the survival was 55%. `CCn1cc(S(=O)(=O)c2ccc(C)cc2)c(=O)c2cc(F)c(N3CCCCCC3)cc21` gave a survival of 90%. Work on `COc1cc(CNc2ccc3c(c2)ncn3C(C)C)cc(OC)c1OC` yielded a survival of 64%. `COc1ccc(CN2COc3ccc4c(-c5ccc(OC)cc5)cc(=O)oc4c3C2)cc1` was tested, and the survival was 65%. Work on `CCOc1ccc(Nc2nc3c(S(=O)(=O)c4ccc(CC)cc4)nnn3c3ccc(Cl)cc23)cc1` yielded a survival of 104%. `FC(F)(F)c1cc(-c2ccccc2)nc2cc(-c3ccccc3)nn12` gave a survival of 59%. `CC(=O)N1CCc2cc(CNS(=O)(=O)c3ccc(Cl)s3)ccc21` showed a survival of 70%. For `Cc1ccc2cccc(NC(=O)c3cccc4c(Cl)cccc34)c2n1`, the survival was 63%. In the case of `COc1cccc(C(=O)NCc2nc(-c3ccccc3)no2)c1OC`, the survival was 43% (active). `COc1ccc(NC(=O)CCc2c(C)nc3cc(-c4cccc(F)c4)nn3c2C)cc1Cl` gave a survival of 129%. `O/N=C1\CCCc2nnc3c(c21)CCCC3` gave a survival of 101%. Compound `CC(=O)Nc1ccc(NC(=O)c2cc(=O)c3ccccc3o2)cc1` has a survival of 59%. Work on `CCOC(=O)c1cc2c(=O)n3ccccc3nc2n(CC(C)C)c1=NC(=O)c1cc2ccccc2o1` yielded a survival of 59%. In the case of `Cc1ccc(C(=O)N2CCc3cc(CNC(=O)c4ccnn4C)ccc32)cc1`, the survival was 91%. Work on `CCC(C)NC(=O)CCC(=O)N1Cc2ccccc2Oc2ncccc21` (centres undefined) yielded a survival of 117%. In the case of `Cc1cccc(-c2nc3c4ccccc4n(CC(=O)Nc4cccc(F)c4)c(=O)n3n2)c1`, the survival was 95%. `CC(C)c1ccc(OCC(=O)Nc2c(Cl)ccc3nsnc23)cc1` was tested, and the survival was 41% (active). In the case of `CC(C)(C)C(=O)NCC(c1ccc2c(c1)OCO2)N1CCOCC1` (centres undefined), the survival was 0% (active). `CCCCc1ccc(C(=O)Nc2ccc3nc(N(CC)CC)cc(C)c3c2)cc1` was tested, and the survival was 109%. For `COc1ccc(/C=C(\C#N)c2nc3ccccc3c(=O)[nH]2)cc1OC`, the survival was 86%. `COc1ccccc1N(CC(=O)N1CCC(C)CC1)S(=O)(=O)c1ccc(C)cc1` showed a survival of 134%. `CCc1ccc2nc(SCC(=O)N3CC(=O)Nc4ccccc43)c(C#N)cc2c1` was tested, and the survival was 107%. For `COc1cccc(-n2c(C)nc3cc(C(=O)O)ccc32)c1`, the survival was 177%.
